Assay outcomes as filed in PubChem BioAssay.
HTR5A inv ag: HTR5A inverse agonists in luminescence cell assay, primary screen, counter-screen for OPRM1-OPRD1 heterodimer inverse agonist project, full-deck HTS | 5-hydroxytryptamine receptor 5A (Homo sapiens), P47898 | HTR5A cell line, inverse agonism | inhibition, % at 9.3 µM | 340,000 compounds, 0.083% hits | AID 504634, 2011; in the data active = inhibition mostly above about 23%, no sharp cut-off; inactive = mostly below about 18%
OPRM1-OPRD1 inv: inverse agonists of MOR-DOR heterodimerization, primary screen, cell-based, luminescence | Mu-type opioid receptor (Homo sapiens) + Delta-type opioid receptor (Homo sapiens), … | cell-based MOR-DOR heterodimer luminescence, inverse agonism | inhibition, % at 9.3 µM | 340,000 compounds, 0.21% hits | AID 504357, 2011; in the data active = inhibition above about 22%, passing the limit was not always enough
Target sequence (P35372 whole entry, looked up): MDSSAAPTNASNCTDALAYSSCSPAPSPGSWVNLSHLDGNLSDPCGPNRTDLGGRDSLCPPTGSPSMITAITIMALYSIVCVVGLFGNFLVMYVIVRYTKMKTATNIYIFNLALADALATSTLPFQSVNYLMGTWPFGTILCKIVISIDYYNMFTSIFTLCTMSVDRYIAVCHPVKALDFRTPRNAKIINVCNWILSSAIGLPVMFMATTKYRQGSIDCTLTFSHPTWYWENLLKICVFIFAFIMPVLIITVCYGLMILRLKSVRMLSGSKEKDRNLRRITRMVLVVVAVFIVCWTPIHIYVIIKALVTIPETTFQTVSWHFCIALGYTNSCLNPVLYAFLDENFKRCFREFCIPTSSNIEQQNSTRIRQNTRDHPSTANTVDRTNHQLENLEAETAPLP
Target sequence (P41143 whole entry, looked up): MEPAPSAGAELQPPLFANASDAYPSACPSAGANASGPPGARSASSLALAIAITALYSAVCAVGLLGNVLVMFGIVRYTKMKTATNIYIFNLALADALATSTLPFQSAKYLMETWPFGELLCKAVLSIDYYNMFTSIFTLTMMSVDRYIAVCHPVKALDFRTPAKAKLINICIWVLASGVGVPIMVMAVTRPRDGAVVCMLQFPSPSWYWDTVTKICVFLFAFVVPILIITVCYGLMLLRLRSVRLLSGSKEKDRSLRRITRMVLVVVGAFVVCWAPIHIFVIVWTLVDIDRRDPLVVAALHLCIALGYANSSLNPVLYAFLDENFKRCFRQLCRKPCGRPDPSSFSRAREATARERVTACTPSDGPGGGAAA
MOR-DOR ag-1: agonists of OPRM1-OPRD1 heterodimerization, primary screen, cell-based, luminescence | cells | AID 504326, 2011 | 340,000 compounds, 0.3% hits | activation, % at 9.3 µM | Mu-type opioid receptor (Homo sapiens) + Delta-type opioid receptor (Homo sapiens), …
HTR5A ag: HTR5A agonists in luminescence cell assay, primary screen, counter-screen for OPRM1-OPRD1 heterodimer agonist project, full-deck HTS. 5-hydroxytryptamine receptor 5A (Homo sapiens), P47898. cell-based. activation, % at 9.3 µM. 340,000 compounds, 0.61% hits. AID 504692, 2011; in the data active = activation mostly above about 9.5%, no sharp cut-off; inactive = mostly below about 7.6%
MOR-DOR ag-2: OPRM1-OPRD1 heterodimerization promoters, counter-screen for HTR5A agonist project, cell-based, luminescence | shares compounds with HTR5A ag | U2OS counter-screen cells, complementation luminescence, 3 h | activation, % at 9.3 µM | 800 compounds, 13% hits
HTR5A ag confirm: HTR5A agonists, retest of hits, confirmation, cell-based, luminescence. shares compounds with HTR5A ag. HTR5A agonist cell assay. activation, % at 9.3 µM. 800 compounds, 17% hits; in the data active = activation above about 17%
Large screens that a line does not name were inactive (follow-up assays come after a bar, where shown). Sampled rows, rich in hits. Any-hit rate of the full collection: about 1.1%. Rule as the data show it, unless noted: active = activation above about 18%; inactive = the rest.

CC(=O)c1cccc(NC(=O)COc2ccccc2)c1	HTR5A ag 15 | MOR-DOR ag-2 inactive | HTR5A ag confirm inactive
CSc1cccc(NC(=O)N2CCc3ccc(NC(=O)c4ccccn4)cc3C2)c1	HTR5A ag 16 | MOR-DOR ag-2 inactive | HTR5A ag confirm inactive
COc1cc(CNCCc2ccccc2)cc(Br)c1OCC(=O)Nc1ccccc1C	HTR5A ag 18 | MOR-DOR ag-2 inactive | HTR5A ag confirm inactive
CCCc1nnc(NC(=O)c2c(O)c3c([nH]c2=O)CCCC3)s1	HTR5A ag 16 | MOR-DOR ag-2 inactive | HTR5A ag confirm inactive
O=C(COc1ncnc2ccccc12)Nc1cc([N+](=O)[O-])ccc1F	HTR5A ag 19 | MOR-DOR ag-2 inactive | HTR5A ag confirm inactive
O=C(NCCCN1CCCC1=O)c1ccc2c(c1)NC(=O)C(N1CCOCC1)S2 (stereo not given)	none
O=C(Nc1ccc(Cl)c(Cl)c1)N(CCCN1CCOCC1)Cc1cccnc1	none
COc1ccc(NC(=O)CC2C(=O)N(Cc3ccccc3)C(=S)N2CCN2CCOCC2)cc1 (stereo not given)	none
CCc1cc2ccccc2nc1SCC(=O)Nc1cc(C)on1	HTR5A ag 26 | MOR-DOR ag-2 inactive | HTR5A ag confirm inactive
COc1ccc(C(=O)NCc2c(C)nn(Cc3ccccc3)c2C)cc1S(=O)(=O)N1CCOCC1	HTR5A ag 17 | MOR-DOR ag-2 inactive | HTR5A ag confirm inactive
Cc1ccc(C(=O)O/N=C2\CCCc3ccccc32)cc1	none
CC(C(=O)OCC(=O)N1CCN(c2ccccc2)CC1)N1C(=O)c2ccccc2C1=O (stereo not given)	HTR5A ag 19 | MOR-DOR ag-2 inactive | HTR5A ag confirm inactive
CCOc1cc(CNc2ccc(O)cc2)cc(Br)c1OCc1ccccc1F	none
COC(=O)N1CCc2c(sc(NC(=O)C3COc4ccccc4O3)c2C(N)=O)C1 (stereo not given)	HTR5A ag 61 | MOR-DOR ag-2 inactive | HTR5A ag confirm 43
C=CCN1C(=O)C(CC(=O)Nc2ccc(OCCC)cc2)N(CCCN2CCN(Cc3ccccc3)CC2)C1=S (stereo not given)	HTR5A ag 17 | MOR-DOR ag-2 39 | HTR5A ag confirm inactive
NC1=NC(=O)/C(=C/c2cn(Cc3ccccc3)c3ccccc23)S1	HTR5A ag 16 | MOR-DOR ag-2 inactive | HTR5A ag confirm 17
O=[N+]([O-])c1cc([N+](=O)[O-])c(Oc2cc(Cl)ccc2Cl)cc1NC1CCCCCCC1	none
Cc1cc(C)c(OCCCCNCc2ccccc2)c(Cl)c1	HTR5A ag 19 | MOR-DOR ag-2 inactive | HTR5A ag confirm inactive
CC1CCCC(NC(=O)COC(=O)c2cc(S(=O)(=O)N3CCOCC3)ccc2F)C1C (stereo not given)	HTR5A ag 18 | MOR-DOR ag-2 inactive | HTR5A ag confirm inactive
CCCCN1C(=O)C(=O)N(CC(=O)c2ccc3c(c2)CCCC3)C1=O	none
Cc1ccc2sc(N(CCCN(C)C)C(=O)CCS(=O)(=O)c3ccccc3)nc2c1C	HTR5A ag 15 | MOR-DOR ag-2 inactive | HTR5A ag confirm inactive
C=CCc1cccc2cc(C(=O)N3CCOCC3)c(=O)oc12	none
CC(C)Oc1ccc(N2CC(C(=O)Nc3ccccc3C(=O)NC3CC3)CC2=O)cc1 (stereo not given)	none
O=C(NCCN1CCOCC1)C(=O)NCC1OCCCN1S(=O)(=O)c1cc(F)ccc1F (stereo not given)	none
C=C1CCc2c([nH]c3ccc(OCC(C)C)cc23)C1=O	HTR5A ag 22 | MOR-DOR ag-2 inactive | HTR5A ag confirm inactive
NNc1nc(Nc2ccc([N+](=O)[O-])cc2)nc(N2CCCCCC2)n1	none
Cc1cccc(C)c1NC(=O)C(=O)NCCc1c[nH]c2ccccc12	none
N/C(=N\OC(=O)c1ccc(Cl)cc1)c1ccccn1	none
O=[N+]([O-])c1ccccc1C(O)Cc1ccccn1 (stereo not given)	none
COc1ccc(COC(=O)CCc2c[nH]c3ccccc23)cc1F	none
Cc1c(Cl)cccc1NC(=S)NCC(C)C	none
COc1ccc(S(=O)(=O)NC(C(=O)OCC(=O)Nc2ccc(N3CCOCC3)cc2)C(C)C)cc1 (stereo not given)	HTR5A ag 16 | MOR-DOR ag-2 inactive | HTR5A ag confirm inactive
N#C/C(=C/c1ccco1)C(N)=S	none
CCOC(=O)c1c(NC(=O)CCl)sc(CN(C)C)c1-c1ccccc1	none
CCN(CC)C(CNC(=O)CSc1nnnn1-c1c(C)cccc1C)c1ccco1 (stereo not given)	HTR5A ag 20 | MOR-DOR ag-2 inactive | HTR5A ag confirm 29
COc1ccc(-c2cc(=O)oc3cc(OC(C)C(=O)NCc4ccccn4)ccc23)cc1 (stereo not given)	none
O=C(CCNS(=O)(=O)c1cccc2nsnc12)NCc1ccccc1Cl	none
CN1C(=O)c2cccc3c(S(=O)(=O)N4CCCC4C(=O)O)ccc1c23 (stereo not given)	HTR5A ag 17 | MOR-DOR ag-2 inactive | HTR5A ag confirm inactive
CNC(=S)N1N=C(c2ccc(C)cc2)CC1c1ccc(Br)cc1 (stereo not given)	HTR5A ag 18 | MOR-DOR ag-2 inactive | HTR5A ag confirm inactive
Cc1ccccc1NS(=O)(=O)c1ccc(OCC(=O)NCc2ccccn2)cc1	none
COc1ccc2[nH]cc(CCNC(=O)C3CC(=O)N(c4ccc(Cl)cc4)C3)c2c1 (stereo not given)	HTR5A ag 33 | MOR-DOR ag-2 inactive | HTR5A ag confirm inactive
O=C(Nc1ccc(Br)cc1)C1CCCC1	none
O=C(OCc1nnc(-c2ccc(Cl)cc2)o1)c1ccc(O)cc1	none
Cc1ccc2c(c1)/C(=C/c1ccccc1C)C(=O)N2	none
NC(=S)N/N=C/c1cn(-c2ccccc2)nc1-c1cccnc1	none
CN(C)CCCN(C(=O)CCS(=O)(=O)c1ccccc1)c1nc2cc3c(cc2s1)OCO3	HTR5A ag 15 | MOR-DOR ag-2 inactive | HTR5A ag confirm inactive
NNS(=O)(=O)c1ccc(Sc2ccccn2)c([N+](=O)[O-])c1	HTR5A ag 15 | MOR-DOR ag-2 inactive | HTR5A ag confirm inactive
Cn1c(=O)c2c(ncn2CC(COCc2ccc(Cl)cc2)OCc2ccc(Cl)cc2)n(C)c1=O (stereo not given)	none
CCS(=O)(=O)N1Cc2ccccc2CC1C(=O)Nc1ccc(OC)c(OC)c1 (stereo not given)	HTR5A ag 15 | MOR-DOR ag-2 inactive | HTR5A ag confirm inactive
Cc1cc(NC(=O)c2cc(-c3ccncc3)nc3c(C)cccc23)no1	none
